The results in this text go back to PubChem BioAssay (NCATS).

Values joined by “and” are separate entries in the source; they are usually repeats but may differ in a detail not shown here. Equal values may be shown once. Records with an inconclusive call do not appear. Where a call stands in place of a potency, no number is given. Active and inactive are the calls of the source. Calls follow the shape of the dose curve; as a rule, active = well fitted inhibition curve with a large enough effect; inconclusive = small, poorly fitted or top-dose-only effect; inactive = flat fitted curve, though single readings scatter.
Potency is read from the fitted curve at half-maximal effect.

The subject of this assay is MCC-26. As to the kind of experiment: qHTS assay to identify novel small-molecules to repurpose for Merkel cell carcinoma treatment (AID 1296009). Also: nearly all actives have a fitted effect of over 60% in size. As to conditions: MCC and control cell lines, CellTiter-Glo viability, 72 h; series mostly up to 46 µM. The source says:
MCC is a rare and aggressive neuroendocrine skin cancer with limited treatment options. Approximately 80% of MCCs have the Merkel cell polyomavirus (MCPyV) DNA integrated into the host genome (virus-positive: VP-MCC) and viral oncogenes drive oncogenesis. The remaining MCCs are virus-negative (VN-MCC) and are caused by UV mutagenesis. To identify novel treatments for VP-MCC and/or VN-MCC we screened three VP-MCC cell lines (WAGA, MKL-1, MKL-2), three VN-MCC cell lines (MCC-13, MCC-26, UISO), and four immortalized, non-transformed control cell lines (HaCaT, HEK293T, CRL7250, NIH-3T3) against ~2,400 compounds in the NCGC Pharmaceutical Collection (NPC) and ~1,900 compounds in the Mechanism Interrogation PlatE (MiPE). Using cell viability as a readout (CellTiter-Glo assay) we found both overlapping and distinct drugs that can be repurposed for the treatment of VP-MCC and VN-MCC.
A high-throughput screen was conducted in 1536-well white flat bottom plates (Corning) on a Kalypsys robotic system. Cell lines WAGA, MKL-1, MKL-2, MCC-13, MCC-26, UISO, HaCaT, HEK293T, CRL7250, and NIH-3T3 were screened against 2 small molecule annotated drug libraries NPC and MIPE in dose response (8 and 11 pt. respectively) measuring cell viability after 72 hours of incubation. […] A 1,536 pintool (Kalypsys) was used to transfer 23 nL of compound in DMSO to the 1,536-well assay plates. After 72 hr incubation at 37 degree celsius, 2.5 uL of CellTiter-Glo (Promega) was dispensed into each well using a BiorapTR. Plates were incubated at room temperature for 10 min, transferred to a ViewLux (PerkinElmer) and the luminescence was recorded using an exposure time of 2 seconds. Relative luminescence units (RLUs) were normalized to in-plate controls (no cells as a positive (cytotoxicity) control, DMSO as negative control) and the normalized data was processed using NCATS in-house software.
Consider `Fc1ccc([C@@H]2CCNC[C@H]2COc2ccc3c(c2)OCO3)cc1`, for which the Potency entry was “inactive”.
The value for `COc1ccc(CCN(C)CCCC(C#N)(c2ccc(OC)c(OC)c2)C(C)C)cc1OC` (stereo not given) was “inactive”.
With `O=C(c1ccc(OCCN2CCCCC2)cc1)c1c(-c2ccc(O)cc2)sc2cc(O)ccc12`, the Potency result is “inactive”.
As to `Cc1ccc(C(=O)Nc2ccc(S(=O)(=O)O)c3cc(S(=O)(=O)O)cc(S(=O)(=O)O)c23)cc1NC(=O)c1cccc(NC(=O)Nc2cccc(C(=O)Nc3cc(C(=O)Nc4ccc(S(=O)(=O)O)c5cc(S(=O)(=O)O)cc(S(=O)(=O)O)c45)ccc3C)c2)c1`, the Potency result was “inactive”.
For the compound `N[C@@H](Cc1c[nH]c2ccc(O)cc12)C(=O)O`, the Potency entry was “inactive”.
Next, `Cc1cnc(C(=O)NCCc2ccc(S(=O)(=O)NC(=O)NC3CCCCC3)cc2)cn1`: “inactive”; `Cc1cc(C(C)(C)C)cc(C)c1CC1=NCCN1`: “inactive”; `C[C@](N)(Cc1ccc(O)c(O)c1)C(=O)O`: “inactive”.
The value for `CC1(C)O[C@H]2CC(=O)OC[C@]23[C@H]2CC[C@@]4(C)[C@H](c5ccoc5)OC(=O)[C@H]5O[C@]54[C@]2(C)C(=O)C[C@@H]13` was “inactive”; that for `CN(C)CCC=C1c2ccccc2C=Cc2ccccc21` was “inactive”.
Consider `CC1COc2c(N3CCN(C)CC3)c(F)cc3c(=O)c(C(=O)O)cn1c23` (stereo not given), for which the Potency entry was “inactive”.
In the case of `CN(Cc1cnc2nc(N)nc(N)c2n1)c1ccc(C(=O)N[C@@H](CCC(=O)O)C(=O)O)cc1`, the Potency entry is “inactive”.
Next, `O=c1c(O)c(-c2ccc(O)c(O)c2)oc2cc(O)cc(O)c12`: “inactive”; `O=C(Nc1ccc([N+](=O)[O-])cc1Cl)c1cc(Cl)ccc1O`: “inactive”; `CC(C)Cc1ccc(C(C)C(=O)O)cc1` (stereo not given): “inactive”.
The value for `COc1cc2c(c(OC)c1OC)-c1ccc(OC)c(=O)cc1[C@@H](NC(C)=O)CC2` was “inactive”.
The value for `COc1ccc2c(c1)c(CC(=O)O)c(C)n2C(=O)c1ccc(Cl)cc1` was “inactive”; that for `Nc1c2c(nc3ccccc13)CCCC2` was “inactive”.
On to `CC1(CN2CCC(n3c(=O)[nH]c4ccccc43)CC2)OCc2ccccc2-n2cccc21` (stereo not given), for which the Potency result was “inactive”.
Next, `CN(C)CCOC(c1ccccc1)c1ccccc1`: “inactive”.
The value for `COc1nc(C)nc(Cl)c1NC1=NCCN1` was “inactive”.
`CC#C[C@]1(O)CC[C@H]2[C@@H]3CCC4=CC(=O)CCC4=C3[C@@H](c3ccc(N(C)C)cc3)C[C@@]21C`: the Potency result was “inactive”.
The value for `COc1ccc2[nH]cc(CCNC(C)=O)c2c1` was “inactive”; that for `CN1C(C(=O)Nc2ccccn2)=C(O)c2ccccc2S1(=O)=O` was “inactive”; that for `Nc1nc2c(ncn2COC(CO)CO)c(=O)[nH]1` was “inactive”.
The value for `CN1C2CCC1CC(OC(=O)C(CO)c1ccccc1)C2` (stereo not given) was “inactive”.
On to `Cc1cc(C(C)(C)C)c(O)c(C)c1CC1=NCCN1`, for which the Potency result was “inactive”.
The value for `CC[C@@]1(O)C(=O)OCc2c1cc1n(c2=O)Cc2cc3c(CN(C)C)c(O)ccc3nc2-1` was 94.4 nM (active) and 418 nM (active); that for `C[C@@H]1CC(=O)NN=C1c1ccc(NN=C(C#N)C#N)cc1` was “inactive”.
Next, `Clc1ccc2c(c1)C(N1CCNCC1)=Nc1ccccc1O2`: “inactive”; `CN(C)c1nc(N(C)C)nc(N(C)C)n1`: “inactive”.
With `CC(C)(C)C(=O)Oc1ccc(S(=O)(=O)Nc2ccccc2C(=O)NCC(=O)O)cc1`, the Potency entry is “inactive”.
Next, `O=C(c1ccc(F)cc1)C1CCN(CCn2c(=O)[nH]c3ccccc3c2=O)CC1`: “inactive”; `COc1ccc(C2CNC(=O)C2)cc1OC1CCCC1` (stereo not given): “inactive”; `Clc1ccc2nsnc2c1NC1=NCCN1`: “inactive”.
The value for `CN(C)C(=O)C(CCN1CCC(O)(c2ccc(Cl)cc2)CC1)(c1ccccc1)c1ccccc1` was “inactive”; that for `CN1CCN(C2=Nc3cc(Cl)ccc3Nc3ccccc32)CC1` was “inactive”.
With `Cn1cnc2c1c(=O)[nH]c(=O)n2C`, the Potency entry is “inactive”.
The value for `Clc1ccccc1C(c1ccccc1)(c1ccccc1)n1ccnc1` was “inactive”; that for `CCC1(C)CC(=O)NC1=O` (stereo not given) was “inactive”.
